Assay outcomes: PubChem BioAssay, Broad Institute
Rows were chosen to be rich in hits. Some 1.2% of all compounds tested hit in one or more screens of this group.
Casp6 inh: blocks human caspase-6 cleavage activity; inhibition, % at 12.5 µM; hit rate 0.53% among 350,000; P55212; purified caspase-6, Z-VEID-R110 cleavage fluorescence;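 active = mean inhibition across replicates at least about 35%, with every replicate also reaching that limit, limit read from the data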;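 also: 0% = median of neutral control wells and 100% = no fluorescence left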
RAD54 branch: inhibitors of human RAD54 branch migration. RAD54 Holliday junction branch migration, FAM/BHQ fluorescence. AID 602329. hit rate 0.14% among 360,000. inhibition, % at 10.4 µM;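 active = mean normalized replicate activity at least 40 and at least half of replicates scoring 40 or more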;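 also: 0% = median of neutral control wells and 100% = median of positive control wells; inhibitors cause a drop in the FAM fluorescence signal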
Target sequence (Q92698 whole entry, looked up): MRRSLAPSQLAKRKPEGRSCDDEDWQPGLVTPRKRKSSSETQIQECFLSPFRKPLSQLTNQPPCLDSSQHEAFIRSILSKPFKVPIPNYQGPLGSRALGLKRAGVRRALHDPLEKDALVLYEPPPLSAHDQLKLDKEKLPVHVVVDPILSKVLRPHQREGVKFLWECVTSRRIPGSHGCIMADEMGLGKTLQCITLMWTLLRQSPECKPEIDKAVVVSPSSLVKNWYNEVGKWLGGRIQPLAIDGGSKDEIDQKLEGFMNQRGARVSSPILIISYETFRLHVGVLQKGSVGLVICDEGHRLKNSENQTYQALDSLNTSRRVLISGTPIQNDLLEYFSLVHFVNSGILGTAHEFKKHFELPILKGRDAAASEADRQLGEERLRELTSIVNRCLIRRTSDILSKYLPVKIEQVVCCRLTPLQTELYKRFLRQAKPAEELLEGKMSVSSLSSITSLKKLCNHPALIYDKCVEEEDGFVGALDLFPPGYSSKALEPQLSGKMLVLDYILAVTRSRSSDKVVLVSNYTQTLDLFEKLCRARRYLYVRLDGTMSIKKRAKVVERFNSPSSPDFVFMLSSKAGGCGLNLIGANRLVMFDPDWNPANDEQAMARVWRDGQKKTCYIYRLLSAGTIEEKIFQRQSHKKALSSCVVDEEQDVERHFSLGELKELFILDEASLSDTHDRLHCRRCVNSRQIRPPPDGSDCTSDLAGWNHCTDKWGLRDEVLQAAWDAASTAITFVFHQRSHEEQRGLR
Glyco luc inh: N-linked glycosylation inhibition; reporter increase, % at 12.5 µM; hit rate 0.23% among 360,000; D54 ERlucT glycosylation luciferase reporter, 24 h; percent of 100 nM tunicamycin response;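 active = mean luciferase reporter signal, scaled so untreated is 0 and the glycosylation-blocking control 100, at or above a set limit in every replicate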;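 also: luciferase carries N-glycosylation sites so blocking glycosylation raises the light; 0% = median of neutral control wells and 100% = median of 100 nM tunicamycin wells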
RAD52 inh: RAD52 (human) annealing inhibition; recombinant RAD52 DNA annealing, FRET fluorescence; inhibition, % at 18.7 µM; hit rate 0.46% among 360,000; AID 651710;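 active = every replicate showing at least 50% inhibition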
NSD2 HMT inh: NSD2 (human) methyltransferase inhibition | NSD2 peptide methylation, AlphaScreen, 120 min | inhibition, % at 12.5 µM | hit rate 0.54% among 310,000; in the data active = inhibition above about 50%
CASP1 counter: selectivity counter-screen: inhibitors of human caspase-1 | shares compounds with Casp6 inh | 100 tested, under 10 active | AID 743289 | purified caspase-1, Z-YVAD-R110 cleavage fluorescence | activity change, negative = inhibition, % at 35 µM;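 active = compounds lowering fluorescence whose fitted half-maximal concentration is no more than twice their top tested dose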
Alpha artifact: counter-screen for NSD2 inhibitors: AlphaScreen artifacts; shares compounds with NSD2 HMT inh; hit rate 9.4% among 1,500; AlphaScreen artifact counterscreen, preloaded methylated H4 peptide; AID 1053174; AC35, µM (series often up to 10 µM), inactives show top-dose activity change, negative = signal loss; call rule not given here
Numbers without * were called inactive; · = not tested or not shown.

SMILES | Casp6 inh | RAD54 branch | Glyco luc inh | RAD52 inh | NSD2 HMT inh | CASP1 counter | others
O=C(C[C@H]1CC[C@@H](NC(=O)c2cccc(F)c2)[C@@H](CO)O1)NCCN1CCCC1 | -10.8 | 15.4 | · | -8.5 | · | ·
CCCN(C(=O)c1cccc(-n2cccc2)c1)c1c(N)n(Cc2ccccc2)c(=O)[nH]c1=O | 70.7* | -8.6 | 0.0 | -3.3 | 0.7 | 9.3
Cc1cc(C=O)c(C)n1-c1ccc(Cl)c(C(=O)O)c1 | 54.0* | · | 0.2 | -15.2 | 166.7* | 2.6 | Alpha artifact=-7.6%
CNC[C@@H]1OCCCC[C@H](C)Oc2ccc(NC(=O)Nc3ccc(C(F)(F)F)cc3)cc2C(=O)N([C@@H](C)CO)C[C@@H]1C | -0.6 | -19.2 | · | 6.7 | · | ·
CCOCCCNS(=O)(=O)c1ccccc1 | · | 2.7 | -0.5 | · | 37.1 | ·
Oc1cc(O)cc(C=Cc2ccc(O)c(O)c2)c1 | 76.0* | · | · | 4.7 | 89.9* | -8.0
O=c1[nH]c(Nc2ccccc2Cl)cc2ccccc12 | 87.6* | 14.7 | 3.0 | -30.7 | · | -9.5
O=c1[nH]cnc(CN2CCCCC2)c1O | -4.6 | · | -1.0 | -13.6 | 2.9 | ·
COc1cc(-c2cnc3c(NC(C)=O)cc(-c4cccc(C(=O)NCCO)c4)cn23)cc(OC)c1OC | 4.3 | 1.4 | 9.3 | -7.5 | 1.8 | ·
C[C@@H]1CN([C@@H](C)CO)C(=O)Cc2cc(NC(=O)CCCCCC(=O)Nc3ccccc3N)ccc2O[C@H]1CN(C)C(=O)Nc1ccc2c(c1)OCO2 | 0.2 | · | · | 6.1 | · | ·
O=C(NCCS(=O)(=O)N1CCN(c2ccccc2)CC1)c1ccc(Br)o1 | -0.2 | 3.6 | -0.2 | -7.6 | -8.9 | ·
Cc1ccc(C)c(NC(=S)NC(NC(=O)N(C)C)C(Cl)(Cl)Cl)c1 (stereo not given) | · | 8.5 | 0.0 | · | 0.4 | ·
O=C(O)/C(=C\c1ccc(Cl)c([N+](=O)[O-])c1)c1ccc(S(=O)(=O)N2CCCC2)s1 | 69.6* | 9.3 | 1.5 | -17.4 | 49.4 | 10.9
CCCCN(C(=O)c1cccc(-n2cccc2)c1)c1c(N)n(CCC)c(=O)[nH]c1=O | 41.1* | -0.8 | -1.5 | -71.2 | -0.2 | 8.3
COc1cc(NC(C)CCCNC(C)C)c2ncccc2c1OC (stereo not given) | 37.5* | -13.4 | 5.2 | -37.4 | 111.4* | 0.7
Cc1cccc(NC(=O)COC(=O)c2ccc([N+](=O)[O-])o2)c1C | 0.1 | 12.3 | 1.1 | 6.2 | -3.2 | ·
CCN(CC)c1ccc(/C=C2/C(=O)ON=C2C)cc1 | 0.5 | · | 5.9 | -83.8 | 6.9 | ·
COCC(=O)N(C)C[C@H]1Oc2ncc(-c3ccc(C#N)cc3)cc2C(=O)N([C@H](C)CO)C[C@H]1C | -3.1 | 3.5 | · | 5.6 | · | ·
CC(CNc1ccccc1O)C(=O)O (stereo not given) | 56.4* | · | 2.3 | -16.5 | 11.6 | -1.6
Cc1ccc(NC(=O)CN(C)C(=O)c2cccc(-n3cccc3)c2)cc1 | 82.5* | -3.5 | 2.7 | -2.3 | 24.0 | 10.6
O=C(C[C@@H]1C[C@H]2c3cc(NC(=O)NC4CCCCC4)ccc3O[C@H]2[C@H](CO)O1)NCc1ccccn1 | 74.9* | -13.1 | · | 45.0 | · | 1.2
Cc1oc2c(cc(NS(=O)(=O)c3ccc(C(C)C)cc3)c3ccccc32)c1C(=O)O | 39.4* | -18.7 | -0.9 | -248.7 | 19.7 | 12.1
CCOC(=O)c1sc2nc(OCCN3CCOCC3)cc(C)c2c1N | 82.0* | · | · | 12.1 | · | 5.4
O=C(NCC1CC1)[C@@H]1[C@@H](CO)[C@@H]2Cn3c(ccc(C4=CCCC4)c3=O)[C@H]1N2C(=O)C1CC1 | -2.5 | -2.5 | · | -5.8 | · | ·
Cn1c(=O)c2c(-c3ccccc3)n(-c3ccc(N)cc3)cc2n(C)c1=O | 83.1* | -7.6 | 6.2 | -32.8 | · | -0.5
SMILES | Casp6 inh | RAD54 branch | Glyco luc inh | RAD52 inh | NSD2 HMT inh | CASP1 counter | others
COc1ccc2c3c(n(C)c2c1)[C@@H](CO)NCC31CN(S(=O)(=O)c2ccccc2)C1 | · | · | · | -0.5 | · | ·
O=C(O)C1CCCCC1C(=O)Nc1cccc(Br)c1 (stereo not given) | 75.1* | -0.4 | 2.8 | 5.7 | · | -2.0
Nc1cc2c(cc1Br)[nH]c(=O)c1ccccc12 | 42.4* | · | 18.1 | -5.3 | · | 5.7
COc1ccc(NC(=O)CN(C)C(=O)c2cccc(-n3cccc3)c2)cc1 | 51.3* | -9.4 | -0.5 | -9.9 | 8.7 | -2.7
O=c1cc2oc3cc(O)c(O)cc3c(-c3ccccc3[N+](=O)[O-])c-2cc1O | 96.2* | -2.2 | -13.4 | -0.1 | 128.0* | -1.4
Cc1ccc(S(=O)c2ccc([N+](=O)[O-])c3nonc23)cc1 (stereo not given) | 91.5* | -74.7 | 5.3 | -487.1 | 65.5* | 21.2
O=C(O)CC(CCc1ccccc1)OC1OC(CO)C(O)C(O)C1O (stereo not given) | 71.2* | -5.5 | 0.8 | 6.5 | · | 21.6
Oc1cc(NCCN2CCOCC2)cc2cccnc12 | 90.0* | -11.7 | 21.0 | 47.9 | · | -2.0
C[C@H]1CN([C@@H](C)CO)C(=O)c2cc(NS(C)(=O)=O)ccc2O[C@H]1CN(C)Cc1ccc(C(F)(F)F)cc1 | 1.6 | -7.6 | · | 9.4 | · | ·
COc1ccc(C=CC(=O)c2ccc(OCc3ccccc3)c(OC)c2)cc1OC | · | 2.0 | 9.5 | -5.9 | 0.9 | ·
CNC(=O)C[C@@H]1CC[C@H]2[C@H](COc3ccc(NC(=O)C4CCCCC4)cc3C(=O)N2C)O1 | 1.0 | -4.4 | · | -12.8 | · | ·
COc1ccc(NC(=O)N(C)C[C@H]2OCCCC[C@@H](C)Oc3ccc(NC(=O)C4CCCCC4)cc3C(=O)N([C@H](C)CO)C[C@@H]2C)cc1 | 1.7 | -3.9 | · | -7.6 | · | ·
Cc1ccc(Nc2c([N+](=O)[O-])ccc3nonc23)c(C)c1 | -2.6 | · | -1.3 | -5.1 | 1.1 | ·
O=c1[nH]c(Nc2ccc(F)cc2)cc2ccccc12 | 99.5* | 12.4 | 7.9 | -10.6 | 96.6* | 6.1
Cn1c(=O)c2c(-c3ccccc3)n(-c3cccc(O)c3)cc2n(C)c1=O | 5.3 | -6.0 | 4.6 | -33.9 | · | ·
O=C(COC(=O)c1ccccc1)Nc1ncc([N+](=O)[O-])s1 | 84.4* | 7.6 | 0.1 | -20.2 | 83.1* | -6.7
Cc1cccc(NC(=O)CNC(=O)c2cccc(-n3cccc3)c2)c1C | 82.5* | -0.6 | 1.9 | -12.9 | 2.0 | 0.3
O=[N+]([O-])c1c(Nc2ccccn2)cc(Cl)c2nonc12 | 59.2* | · | -17.0 | -18.7 | 3.5 | -1.1
O=C(C[C@@H]1C=C[C@@H](NC(=O)c2ccncc2)[C@@H](CO)O1)Nc1ccc(-c2ccccc2)cc1 | -3.6 | · | · | -3.5 | · | ·
CO[C@H]1CN(C)C(=O)c2ccc(NC(=O)CC(F)(F)F)cc2OC[C@H](C)N(S(=O)(=O)c2cn(C)cn2)C[C@H]1C | -2.3 | -13.9 | · | -58.6 | · | ·
CO[C@H]1CN(C)C(=O)c2cc(NC(C)=O)ccc2OC[C@H](C)N(Cc2ccncc2)C[C@@H]1C | · | 11.5 | · | -8.6 | · | ·
N#Cc1cc2ccncc2c2ccccc12 | · | -0.4 | 1.0 | -6.4 | -0.3 | ·
